Here are results for 5 compounds from PubChem BioAssay.

Each structure is given as a SMILES string. Activity calls are given as the source filed them. Unless noted, the rule behind the calls is not given here.

A short description of experiment [1]: compounds binding Alexa647 anti-His antibody – biochemical, small-molecule microarray, 635 nm fluorescence, artefact control for SMM control protein annotation, primary screen (AID 1128).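 Note: score merges feature fluorescence with signal-to-noise for each printed compound spot.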 To be noted: higher = more signal.
The subject of experiment [2] is Human papillomavirus type 1a E7 protein (residues 1-88). The experiment is described as follows: HPV1a E7 small-molecule binders, primary screen, biochemical, small-molecule microarray, residues 1-88, 635 nm (AID 1129). To be noted: small-molecule microarray binding, fluorescence 635 nm; higher = more signal.
The target in experiment [3] is Focal adhesion kinase 1 (Homo sapiens) (UniProt Q05397). As to the kind of experiment: PTK2 protein binding on printed compound slides – biochemical, small-molecule microarray, 635/667 nm fluorescence, BSA, DTT, primary screen (AID 1130).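 Note: composite of spot emission at 667 nm and signal to noise over triplicate slides.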 To be noted: 635 nm fluorescence, higher = more signal.
The subject of experiment [4] is Fibrinogen (Alexa647-labelled). The experiment is described as follows: Alexa647-fibrinogen binding to printed small molecules – biochemical, small-molecule microarray, 635/667 nm fluorescence, artefact control for SMM control-protein annotation, profiling panel (AID 1131).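 Note: z-score merges 667 nm fluorescence with per-spot signal-to-noise over triplicate slides.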 To be noted: fibrinogen-A647 binding fluorescence, higher = more signal.
In experiment [5] the target is Follistatin (Homo sapiens) (UniProt P19883). The experiment is described as follows: FST protein binding to printed compounds – biochemical, small-molecule microarray, 635/667 nm fluorescence, primary screen (AID 1132). To be noted: 635 nm fluorescence, higher = more signal.
The target in experiment [6] is Fibroblast growth factor 2 (Homo sapiens) (UniProt P09038). The experiment is described as follows: basic fibroblast growth factor binding to printed compounds – biochemical, small-molecule microarray, 635/667 nm fluorescence, primary screen (AID 1133). To be noted: FGF2, fluorescence 635/667, higher = more signal.
Experiment [7] in a line: JC-1 mitochondrial potential readout, lung cancer cells – cell-based, A549, JC-1 fluorescence, basal, 24 h, 100 nL, profiling panel (AID 1138).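 Note: A549 lung adenocarcinoma cells under basal conditions with no added stimulus; test concentration not given here.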 To be noted: higher = more signal.
The next experiment deals with Lefty1. The experiment is described as follows: Lefty1 protein binding to printed compounds – biochemical, small-molecule microarray, 635/667 nm fluorescence, primary screen (AID 1139). To be noted: fluorescence 635/667, higher = more signal.
Experiment [8] concerns wheat germ agglutinin (Triticum aestivum), Alexa647-labelled. As to the kind of experiment: Alexa647-WGA lectin binding to printed small molecules – biochemical, small-molecule microarray, 635/667 nm fluorescence, artefact control for SMM control-protein annotation, profiling panel (AID 1140).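 Note: score merges 667 nm feature emission with signal to noise over triplicate slides.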 To be noted: WGA-A647 binding, 635 nm fluorescence, higher = more signal.
The target in experiment [9] is Luciferin 4-monooxygenase (Photinus pyralis) (UniProt P08659). The experiment is described as follows: inhibition of purified Photinus pyralis luciferase – biochemical, luminescence, purified enzyme, 2006 set, primary screen (AID 1141).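 Note: cell-free assay with purified firefly luciferase at 100 ng per well in PBS; test concentration not given here.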 To be noted: purified firefly luciferase, SteadyGlo luminescence, 30 min; higher = more signal, called active from +8 up or from −8 down.

In experiment [10] the test system is Wnt5a (protein binding on small-molecule microarray). The experiment is described as follows: small molecules binding Wnt5a protein – biophysical, small-molecule microarray, 635/667 nm fluorescence, primary screen (AID 1142).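 Note: fluorescence read at 667 nm with signal to noise per printed feature.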 To be noted: 635 nm fluorescence, higher = more signal.
The nature of experiment [11]: ATP-based viability of Huh7 replicon cells – cell-based, CellTiter-Glo luminescence, basal, 48 h, cytotoxicity control for HCV replication inhibitor project, primary screen (AID 1143).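 Note: Huh7 hepatoma cells carrying a hepatitis C replication reporter with no stimulus; test concentration not given here.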 To be noted: higher = more signal, called active from +8 up or from −8 down. Background: Replicon systems follow genome replication, usually without infectious particles.
Experiment [12] can be described thus: Pseudomonas biofilm growth suppression – PAO1 strain, BacTiter-Glo luminescence, LB-PBS, primary screen (AID 1144). To be noted: P. aeruginosa PAO1 biofilm, 12 h, higher = more signal.
Experiment [13] can be described thus: basal CRE-LacZ reporter activity in PC12 – cell-based, unstimulated, primary screen (AID 1145). To be noted: no forskolin, luminescence, 4.5 h, higher = more signal, called active from +8 up or from −8 down.
The nature of experiment [14]: forskolin-driven CRE-LacZ activity in PC12 – cell-based, CRE-LacZ reporter, forskolin-stimulated, primary screen (AID 1146).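 Note: PC12 cells with 6xCRE LacZ reporter stimulated by forskolin 10 µM; beta-galactosidase reporter signal reflecting CREB driven transcription.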 To be noted: luminescence, 4.5 h, higher = more signal, called active from +8 up or from −8 down.
Experiment [15] deals with Streptavidin (Streptomyces avidinii) (UniProt P22629). As to the kind of experiment: compounds binding control protein streptavidin – biophysical, small-molecule microarray, 635/667 nm fluorescence, artefact control for SMM compound annotation, primary screen (AID 1147).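 Note: signal reflects streptavidin binding to arrayed compounds as a control protein.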 To be noted: higher = more signal.
The nature of experiment [16]: probe aInhba binding on compound microarray – biochemical, small-molecule microarray, 635/667 nm fluorescence, primary screen (AID 1148).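 Note: score merges 667nm spot fluorescence with signal-to-noise for antibody binding to printed compounds.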 To be noted: higher = more signal.
In experiment [17] the target is Torsin-1A (Homo sapiens) (UniProt O14656). The experiment is described as follows: TOR1A wild-type binding on microarray – cell lysate, small-molecule microarray, lysate, 635/667 nm, primary screen (AID 1149). To be noted: COS7 hTOR1A-WT lysate, 635 nm fluorescence, higher = more signal.
Experiment [18] has the same target. As to the kind of experiment: torsin A mutant lysate binding on microarrays – cell lysate, small-molecule microarray, COS7 lysate, 635/667 nm fluorescence, primary screen (AID 1150).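 Note: score pools 667 nm emission and signal to noise measuring lysate protein binding.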 To be noted: COS7 hTOR1A mutant lysate, 635 nm fluorescence, higher = more signal.
Experiment [19] relates to Sonic hedgehog protein (Shh). As to the kind of experiment: Sonic hedgehog microarray binding compounds – biochemical, small-molecule microarray, 635/667 nm fluorescence, primary screen (AID 1151).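 Note: Shh protein binding to compounds spotted on small-molecule microarray slides; score combines spot fluorescence intensity with signal-to-noise across triplicate slides.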 To be noted: 635 nm fluorescence, higher = more signal.

Fibroblast growth factor 2 (Homo sapiens), sequence (P09038 whole entry, looked up): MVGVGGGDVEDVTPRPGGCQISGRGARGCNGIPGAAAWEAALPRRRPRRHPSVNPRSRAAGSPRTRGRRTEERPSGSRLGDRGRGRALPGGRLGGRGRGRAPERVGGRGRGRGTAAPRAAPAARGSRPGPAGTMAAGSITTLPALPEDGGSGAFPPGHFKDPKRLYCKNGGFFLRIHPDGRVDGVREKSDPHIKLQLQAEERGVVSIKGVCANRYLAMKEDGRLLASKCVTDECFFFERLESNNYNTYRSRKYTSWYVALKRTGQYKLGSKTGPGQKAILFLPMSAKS
Luciferin 4-monooxygenase (Photinus pyralis), sequence (P08659 whole entry, looked up): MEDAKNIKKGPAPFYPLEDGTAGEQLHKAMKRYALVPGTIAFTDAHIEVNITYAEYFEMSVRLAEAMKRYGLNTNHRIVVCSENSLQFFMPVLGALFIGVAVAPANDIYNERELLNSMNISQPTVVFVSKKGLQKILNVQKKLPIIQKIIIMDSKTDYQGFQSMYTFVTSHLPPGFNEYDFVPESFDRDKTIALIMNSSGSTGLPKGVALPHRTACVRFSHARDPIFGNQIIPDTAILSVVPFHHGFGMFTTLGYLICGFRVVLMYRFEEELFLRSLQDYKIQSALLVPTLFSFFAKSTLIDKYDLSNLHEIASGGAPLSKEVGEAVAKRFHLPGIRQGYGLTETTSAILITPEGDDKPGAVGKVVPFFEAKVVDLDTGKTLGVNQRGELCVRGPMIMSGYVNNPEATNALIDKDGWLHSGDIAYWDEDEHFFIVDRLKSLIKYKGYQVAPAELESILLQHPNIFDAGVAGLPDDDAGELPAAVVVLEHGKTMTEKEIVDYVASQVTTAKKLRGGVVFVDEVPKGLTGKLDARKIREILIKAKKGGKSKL
Follistatin (Homo sapiens), sequence (P19883 whole entry, looked up): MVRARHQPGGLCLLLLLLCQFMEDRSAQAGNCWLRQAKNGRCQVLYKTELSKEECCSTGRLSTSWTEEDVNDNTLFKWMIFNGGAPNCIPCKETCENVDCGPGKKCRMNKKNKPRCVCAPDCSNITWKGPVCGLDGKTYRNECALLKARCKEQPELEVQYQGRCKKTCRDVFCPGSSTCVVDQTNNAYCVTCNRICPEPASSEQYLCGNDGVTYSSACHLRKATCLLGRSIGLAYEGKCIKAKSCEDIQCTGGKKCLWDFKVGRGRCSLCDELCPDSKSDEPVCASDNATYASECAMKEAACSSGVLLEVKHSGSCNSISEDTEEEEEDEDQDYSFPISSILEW
Streptavidin (Streptomyces avidinii), sequence (P22629 whole entry, looked up): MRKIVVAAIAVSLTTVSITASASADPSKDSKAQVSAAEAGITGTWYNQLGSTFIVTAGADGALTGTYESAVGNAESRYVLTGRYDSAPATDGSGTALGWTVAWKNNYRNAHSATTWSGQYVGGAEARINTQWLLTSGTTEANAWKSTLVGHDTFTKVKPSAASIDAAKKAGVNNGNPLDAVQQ
Torsin-1A (Homo sapiens), sequence (O14656 whole entry, looked up): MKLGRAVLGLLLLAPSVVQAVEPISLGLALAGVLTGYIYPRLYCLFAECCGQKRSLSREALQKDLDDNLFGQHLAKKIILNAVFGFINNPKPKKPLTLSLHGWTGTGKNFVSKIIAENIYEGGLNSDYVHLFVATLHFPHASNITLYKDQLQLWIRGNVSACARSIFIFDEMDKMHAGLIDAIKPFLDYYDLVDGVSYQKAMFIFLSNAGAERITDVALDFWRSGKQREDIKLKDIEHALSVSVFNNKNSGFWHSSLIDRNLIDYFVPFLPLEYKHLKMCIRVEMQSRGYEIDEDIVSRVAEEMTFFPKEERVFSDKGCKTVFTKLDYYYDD
Focal adhesion kinase 1 (Homo sapiens), sequence (Q05397 whole entry, looked up): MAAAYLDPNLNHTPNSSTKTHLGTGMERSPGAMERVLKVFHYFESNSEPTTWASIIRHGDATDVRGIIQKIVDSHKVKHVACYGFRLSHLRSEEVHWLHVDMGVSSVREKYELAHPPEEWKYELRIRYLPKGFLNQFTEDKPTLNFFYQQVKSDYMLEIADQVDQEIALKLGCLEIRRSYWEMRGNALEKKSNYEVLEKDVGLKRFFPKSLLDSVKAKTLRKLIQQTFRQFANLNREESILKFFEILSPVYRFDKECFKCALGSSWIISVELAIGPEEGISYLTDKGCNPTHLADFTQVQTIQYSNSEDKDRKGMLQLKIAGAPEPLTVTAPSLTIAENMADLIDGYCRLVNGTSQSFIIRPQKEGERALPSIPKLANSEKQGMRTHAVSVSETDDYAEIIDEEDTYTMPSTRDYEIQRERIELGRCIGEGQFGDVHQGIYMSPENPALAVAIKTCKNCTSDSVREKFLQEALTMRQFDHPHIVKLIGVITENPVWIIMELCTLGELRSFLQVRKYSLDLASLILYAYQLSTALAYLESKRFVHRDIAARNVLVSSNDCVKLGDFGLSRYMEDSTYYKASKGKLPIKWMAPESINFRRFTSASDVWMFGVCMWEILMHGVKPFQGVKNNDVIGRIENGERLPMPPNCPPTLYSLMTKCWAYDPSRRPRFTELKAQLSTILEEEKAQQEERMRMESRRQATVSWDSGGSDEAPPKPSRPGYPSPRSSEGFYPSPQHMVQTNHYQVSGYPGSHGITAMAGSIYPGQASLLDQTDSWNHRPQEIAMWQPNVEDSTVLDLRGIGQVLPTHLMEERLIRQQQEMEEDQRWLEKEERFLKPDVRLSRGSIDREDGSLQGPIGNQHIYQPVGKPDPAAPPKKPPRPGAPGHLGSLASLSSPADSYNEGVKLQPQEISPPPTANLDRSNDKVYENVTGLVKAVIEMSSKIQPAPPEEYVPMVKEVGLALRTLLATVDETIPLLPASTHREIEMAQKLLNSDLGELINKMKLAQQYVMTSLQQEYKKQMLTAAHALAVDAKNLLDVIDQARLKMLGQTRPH

Turning to `C=C(CCCC)C(=O)CC[C@@H](OC(C)=O)c1ccccc1OCCO`, the composite z-score was -0.848 in experiment [1]; -0.806 in [2]; -0.523 in [3]; -1.75 in experiment [4]; -0.245 in experiment [5]; -0.508 in experiment [6]. Moreover, the composite z-score in the experiment with Lefty1 is -0.0521; in [8], -0.788; in [10] it was -0.283; in experiment [15], -0.484; in experiment [16] it was -0.024; with Torsin-1A (Homo sapiens) [17], -0.0615. The composite z-score with Torsin-1A (Homo sapiens) [18] was determined as 0.915; in [19] it was 0.276. Further, the z-score is 0.846 in experiment [7]; -1.33 (inactive) in [9]; -3.08 (inactive) in experiment [11]; -0.206 (inactive) in [12]; 9.35 (active) in experiment [13]; -0.841 (inactive) in [14].
Consider `COCCOC(=O)N1C(=O)[C@@]2(c3cc(C#CC4=CCCCC4)ccc31)[C@H](c1ccc(O)cc1)N1[C@H](c3ccccc3)[C@H](c3ccccc3)OC(=O)[C@H]1[C@@H]2C(=O)N1CCCCCCC1`, for which the composite z-score in experiment [1] came out at 0.31; in [2] it was 1.15; in [3], 1.45; in experiment [4] it was 0.694; in [5] it was 1.23; in experiment [6], 1.22. The composite z-score with Lefty1 is 1.12; in experiment [8], 0.576; in experiment [10], 0.288; in experiment [15], 1.29; in experiment [16], 0.0818; in the experiment with Torsin-1A (Homo sapiens) [17], 0.588. The composite z-score in the experiment with Torsin-1A (Homo sapiens) [18] was 0.594; in experiment [19], 1.76. Besides, the z-score was 1.99 in experiment [7]; -1.72 (inactive) in experiment [9]; -3.42 (inactive) in experiment [11]; -0.307 (inactive) in [12]; -1.01 (inactive) in experiment [13]; -1.09 (inactive) in experiment [14].
For the compound `Cc1ccc(S[C@]2(C(=O)NCCCN(C)C)CC(=O)N(Cc3ccccc3)[C@@H]2c2ccc(CO)cc2I)cc1`, the composite z-score in [1] is 0.412; in experiment [2], -0.0835; in [3] it was 0.152; in experiment [4], 0.233; in experiment [5], -0.143; in experiment [6] it was -1.33. Further, the composite z-score was -0.892 in the experiment on Lefty1; 0.876 in experiment [8]; -0.278 in experiment [10]; -0.0112 in experiment [15]; -0.0645 in experiment [16]; -1.84 in the experiment with Torsin-1A (Homo sapiens) [17]. Besides, the composite z-score in the experiment with Torsin-1A (Homo sapiens) [18] was -1.08; in experiment [19], -0.824. Also, the z-score in experiment [7] is 3.68; in [9], -0.0307 (inactive); in [11], -2.97 (inactive); in experiment [12] it was 0.831 (inactive); in [13], 0.531 (inactive); in experiment [14] it was 2.84 (inactive).
Take `C[C@@H]1NC(=O)[C@H](Cc2ccccc2)NC(=O)[C@@]23C(=O)N[C@@H](Cc4ccccc4)C2[C@H](C)[C@@]2(C)O[C@H]2C3/C=C/C/C=C\CNC1=O` (stereo not given in full): the composite z-score is 0.0093 in experiment [1]; -1.79 in [2]; -0.524 in experiment [3]; -0.89 in experiment [4]; 0.216 in [5]; 0.0447 in experiment [6]. The composite z-score in the experiment with Lefty1 was 0.256; in experiment [8], -0.906; in [10], -0.401; in experiment [15], -0.528; in experiment [16], -0.128; in the experiment with Torsin-1A (Homo sapiens) [17], -0.0926. Further, the composite z-score in the experiment with Torsin-1A (Homo sapiens) [18] was -0.0686; in [19], 0.596. The z-score in experiment [7] is -0.0521; in experiment [9] it was -0.0116 (inactive); in [11] it was 0.0081 (inactive); in [12], 0.683 (inactive); in [13], 0.125 (inactive); in experiment [14], 0.349 (inactive).
Turning to `C=C(C)[C@@H]1CC=C(C(O)C2C=CC3C(=O)NC(=O)C3N2Nc2ccccn2)CC1` (stereo not given in full), the composite z-score is 2.31 in experiment [1]; 1.15 in experiment [2]; -0.167 in experiment [3]; 1.02 in experiment [4]; 1.58 in experiment [5]; 1.92 in experiment [6]. In addition, the composite z-score in the experiment with Lefty1 turned out to be 1.75; in [8], 0.842; in [10], 0.742; in experiment [15], 0.717; in [16], 0.093; in the experiment with Torsin-1A (Homo sapiens) [17], 1.1. The composite z-score with Torsin-1A (Homo sapiens) [18] worked out at 0.705; in experiment [19] it was 2.28. The z-score in [7] is 0.781; in [9] it was -0.332 (inactive); in experiment [11] it was 0.715 (inactive); in experiment [12], -0.555 (inactive); in experiment [13], -0.14 (inactive); in [14], 0.621 (inactive).
